# Measurements as given in the supplement of paper PMC4022240.
# ± gives the standard deviation.
# T1: HaloTag-ATRX ADD domain (163-292)
# T1 chain: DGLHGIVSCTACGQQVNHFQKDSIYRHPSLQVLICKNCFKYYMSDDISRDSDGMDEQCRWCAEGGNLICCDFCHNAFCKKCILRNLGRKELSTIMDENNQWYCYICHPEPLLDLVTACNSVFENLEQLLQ
# B1: H3 5-17 Q T A Rme2s Kme S T G G K A P R (peptide)
# chain: QTARKSTGGKAPR
# B2: H3 5-17 Q T A Rme2a Kac S T G G K A P R (peptide)
# chain: QTARKSTGGKAPR
# B3: H3 5-17 Q T A Rme2a K Sph T G G K A P R (peptide)
# chain: QTARKSTGGKAPR
# B4: H3 5-17 Q T A Rme Kme3 S T G G K A P R (peptide)
# chain: QTARKSTGGKAPR
# B5: H3 5-17 Q T A Rme K Sph T G G K A P R (peptide)
# chain: QTARKSTGGKAPR
# B6: H3 5-17 Q T A R K Sph T G G Kac A P R (peptide)
# chain: QTARKSTGGKAPR
# B7: H3 5-17 Q T A Rme2s K S Tph G G K A P R (peptide)
# chain: QTARKSTGGKAPR
# B8: H3 5-17 Q T A R K Sph T G G Kme2 A P R (peptide)
# chain: QTARKSTGGKAPR
# B9: H3 5-17 Q T A Rme2s Kac S T G G K A P R (peptide)
# chain: QTARKSTGGKAPR
# B10: H3 5-17 Q T A Rme2a Kme3 S T G G K A P R (peptide)
# chain: QTARKSTGGKAPR
# Key:
# Test in all cases: peptide microarray binding signal (635 nm), min-max normalized on array (fraction of array maximum); higher = stronger binding
# Settings in all cases: peptide region: H3 5-17
# [1] = biological target: T1, HaloTag-ATRX ADD domain (163-292)
# How it was run: (§1)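 Arrays carried histone 13-mer peptide–cellulose conjugates printed in triplicate on nitrocellulose alongside a Cy3 tracer. After overnight blocking at 4°C, they were incubated for 1 h at 4°C with biotin-labelled HaloTag reader fusions (10 nM to 1 μM) plus streptavidin-Alexa Fluor 647, or with rabbit histone antibodies (1:10,000 to 1:2,000) plus anti-rabbit Alexa 647. Scanning on an Axon GenePix 4000B used 635 nm for signal and 532 nm for misprints. The binding signal reported is each triplicate's mean spot intensity after per-library min-max scaling.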
# [2] = biological target: HaloTag-ING2 PHD (mouse Ing2 200-280)
# How it was run: as §1
# [3] = biological target: anti-H3K4me3 antibody ab8580
# How it was run: as §1
# [4] = biological target: anti-H3K9me3 antibody ab8898
# How it was run: as §1
# [5] = peptide modifications: H3R8me2s H3K9me1, binder concentration: 1:2,000 dilution
# [6] = peptide modifications: H3R8me2s H3K9me1, binder concentration: 1:10,000 dilution
# [7] = peptide modifications: H3R8me2a H3K9ac, binder concentration: 1:2,000 dilution
# [8] = peptide modifications: H3R8me2a H3K9ac, binder concentration: 1:10,000 dilution
# [9] = peptide modifications: H3R8me2a H3S10ph, binder concentration: 1:2,000 dilution
# [10] = peptide modifications: H3R8me2a H3S10ph, binder concentration: 1:10,000 dilution
# [11] = peptide modifications: H3R8me1 H3K9me3, binder concentration: 1:2,000 dilution
# [12] = peptide modifications: H3R8me1 H3K9me3, binder concentration: 1:10,000 dilution
# [13] = peptide modifications: H3R8me1 H3S10ph, binder concentration: 1:2,000 dilution
# [14] = peptide modifications: H3R8me1 H3S10ph, binder concentration: 1:10,000 dilution
# [15] = peptide modifications: H3S10ph H3K14ac, binder concentration: 1:2,000 dilution
# [16] = peptide modifications: H3S10ph H3K14ac, binder concentration: 1:10,000 dilution
# [17] = peptide modifications: H3R8me2s H3T11ph, binder concentration: 1:2,000 dilution
# [18] = peptide modifications: H3R8me2s H3T11ph, binder concentration: 1:10,000 dilution
# [19] = peptide modifications: H3S10ph H3K14me2, binder concentration: 1:2,000 dilution
# [20] = peptide modifications: H3S10ph H3K14me2, binder concentration: 1:10,000 dilution
# [21] = peptide modifications: H3R8me2s H3K9ac, binder concentration: 1:2,000 dilution
# [22] = peptide modifications: H3R8me2s H3K9ac, binder concentration: 1:10,000 dilution
# [23] = peptide modifications: H3R8me2a H3K9me3, binder concentration: 1:2,000 dilution
# [24] = peptide modifications: H3R8me2a H3K9me3, binder concentration: 1:10,000 dilution
binder,measurement,setting,value
B1,peptide microarray binding signal,"[1]; peptide modifications: H3R8me2s H3K9me1, binder concentration: 50 nM",0.0141 ± 0.0025
same,peptide microarray binding signal,"[1]; peptide modifications: H3R8me2s H3K9me1, binder concentration: 500 nM",0.0312 ± 0.016
same,peptide microarray binding signal,"[2]; peptide modifications: H3R8me2s H3K9me1, binder concentration: 10 nM",0.0334 ± 0.0012
same,peptide microarray binding signal,"[2]; peptide modifications: H3R8me2s H3K9me1, binder concentration: 100 nM",0.0522 ± 0.0014
same,peptide microarray binding signal,[3]; [5],0.0185 ± 0.0025
same,peptide microarray binding signal,[3]; [6],0.0237 ± 0.00078
same,peptide microarray binding signal,[4]; [5],0.0146 ± 0.0028
same,peptide microarray binding signal,[4]; [6],0.0153 ± 0.0016
B2,peptide microarray binding signal,"[1]; peptide modifications: H3R8me2a H3K9ac, binder concentration: 50 nM",0.00423 ± 6.5e-05
same,peptide microarray binding signal,"[1]; peptide modifications: H3R8me2a H3K9ac, binder concentration: 500 nM",0.003 ± 4.1e-05
same,peptide microarray binding signal,"[2]; peptide modifications: H3R8me2a H3K9ac, binder concentration: 10 nM",0.00651
same,peptide microarray binding signal,"[2]; peptide modifications: H3R8me2a H3K9ac, binder concentration: 100 nM",0.00765 ± 0.00019
same,peptide microarray binding signal,[3]; [7],0.00208 ± 6e-05
same,peptide microarray binding signal,[3]; [8],0.00217 ± 5.2e-05
same,peptide microarray binding signal,[4]; [7],0.00403 ± 0.00054
same,peptide microarray binding signal,[4]; [8],0.00427 ± 9.8e-05
B3,peptide microarray binding signal,"[1]; peptide modifications: H3R8me2a H3S10ph, binder concentration: 50 nM",0.00837 ± 0.0001
same,peptide microarray binding signal,"[1]; peptide modifications: H3R8me2a H3S10ph, binder concentration: 500 nM",0.0191 ± 0.0021
same,peptide microarray binding signal,"[2]; peptide modifications: H3R8me2a H3S10ph, binder concentration: 10 nM",0.0259 ± 0.0014
same,peptide microarray binding signal,"[2]; peptide modifications: H3R8me2a H3S10ph, binder concentration: 100 nM",0.0521 ± 0.0085
same,peptide microarray binding signal,[3]; [9],0.00508 ± 0.00076
same,peptide microarray binding signal,[3]; [10],0.00525 ± 0.00042
same,peptide microarray binding signal,[4]; [9],0.00298 ± 0.00042
same,peptide microarray binding signal,[4]; [10],0.00288 ± 4.3e-05
B4,peptide microarray binding signal,"[1]; peptide modifications: H3R8me1 H3K9me3, binder concentration: 50 nM",0.00652 ± 0.00076
same,peptide microarray binding signal,"[1]; peptide modifications: H3R8me1 H3K9me3, binder concentration: 500 nM",0.0104 ± 0.0013
same,peptide microarray binding signal,"[2]; peptide modifications: H3R8me1 H3K9me3, binder concentration: 10 nM",0.0116 ± 0.00032
same,peptide microarray binding signal,"[2]; peptide modifications: H3R8me1 H3K9me3, binder concentration: 100 nM",0.0168 ± 0.002
same,peptide microarray binding signal,[3]; [11],0.0438 ± 0.013
same,peptide microarray binding signal,[3]; [12],0.0394 ± 0.0046
same,peptide microarray binding signal,[4]; [11],0.185 ± 0.023
same,peptide microarray binding signal,[4]; [12],0.243 ± 0.0063
B5,peptide microarray binding signal,"[1]; peptide modifications: H3R8me1 H3S10ph, binder concentration: 50 nM",0.0079 ± 0.00028
same,peptide microarray binding signal,"[1]; peptide modifications: H3R8me1 H3S10ph, binder concentration: 500 nM",0.0149 ± 0.003
same,peptide microarray binding signal,"[2]; peptide modifications: H3R8me1 H3S10ph, binder concentration: 10 nM",0.0175 ± 0.0014
same,peptide microarray binding signal,"[2]; peptide modifications: H3R8me1 H3S10ph, binder concentration: 100 nM",0.0298 ± 0.002
same,peptide microarray binding signal,[3]; [13],0.00208 ± 0.00022
same,peptide microarray binding signal,[3]; [14],0.00217 ± 0.00011
same,peptide microarray binding signal,[4]; [13],0.00359 ± 0.00056
same,peptide microarray binding signal,[4]; [14],0.00306
B6,peptide microarray binding signal,"[1]; peptide modifications: H3S10ph H3K14ac, binder concentration: 50 nM",0.0047 ± 0.00015
same,peptide microarray binding signal,"[1]; peptide modifications: H3S10ph H3K14ac, binder concentration: 500 nM",0.0165 ± 0.0018
same,peptide microarray binding signal,"[2]; peptide modifications: H3S10ph H3K14ac, binder concentration: 10 nM",0.0122 ± 0.0017
same,peptide microarray binding signal,"[2]; peptide modifications: H3S10ph H3K14ac, binder concentration: 100 nM",0.0326 ± 0.0032
same,peptide microarray binding signal,[3]; [15],0.00136 ± 0.00015
same,peptide microarray binding signal,[3]; [16],0.0012 ± 3.2e-05
same,peptide microarray binding signal,[4]; [15],0.00435 ± 0.00042
same,peptide microarray binding signal,[4]; [16],0.00213 ± 7.1e-05
B7,peptide microarray binding signal,"[1]; peptide modifications: H3R8me2s H3T11ph, binder concentration: 50 nM",0.00458 ± 6e-05
same,peptide microarray binding signal,"[1]; peptide modifications: H3R8me2s H3T11ph, binder concentration: 500 nM",0.0138 ± 0.0057
same,peptide microarray binding signal,"[2]; peptide modifications: H3R8me2s H3T11ph, binder concentration: 10 nM",0.0277 ± 0.00076
same,peptide microarray binding signal,"[2]; peptide modifications: H3R8me2s H3T11ph, binder concentration: 100 nM",0.0321 ± 0.004
same,peptide microarray binding signal,[3]; [17],0.0081 ± 0.0027
same,peptide microarray binding signal,[3]; [18],0.00474 ± 0.00064
same,peptide microarray binding signal,[4]; [17],0.00136 ± 0.00012
same,peptide microarray binding signal,[4]; [18],0.001441 ± 1.4e-05
B8,peptide microarray binding signal,"[1]; peptide modifications: H3S10ph H3K14me2, binder concentration: 50 nM",0.0068 ± 0.00015
same,peptide microarray binding signal,"[1]; peptide modifications: H3S10ph H3K14me2, binder concentration: 500 nM",0.015 ± 0.00086
same,peptide microarray binding signal,"[2]; peptide modifications: H3S10ph H3K14me2, binder concentration: 10 nM",0.00597 ± 0.00047
same,peptide microarray binding signal,"[2]; peptide modifications: H3S10ph H3K14me2, binder concentration: 100 nM",0.0125 ± 0.0027
same,peptide microarray binding signal,[3]; [19],0.00874 ± 0.00064
same,peptide microarray binding signal,[3]; [20],0.0077 ± 0.0015
same,peptide microarray binding signal,[4]; [19],0.00565 ± 0.00062
same,peptide microarray binding signal,[4]; [20],0.00294 ± 0.00015
B9,peptide microarray binding signal,"[1]; peptide modifications: H3R8me2s H3K9ac, binder concentration: 50 nM",0.0102 ± 0.00014
same,peptide microarray binding signal,"[1]; peptide modifications: H3R8me2s H3K9ac, binder concentration: 500 nM",0.0189 ± 0.00053
same,peptide microarray binding signal,"[2]; peptide modifications: H3R8me2s H3K9ac, binder concentration: 10 nM",0.0344 ± 0.0018
same,peptide microarray binding signal,"[2]; peptide modifications: H3R8me2s H3K9ac, binder concentration: 100 nM",0.064 ± 0.0047
same,peptide microarray binding signal,[3]; [21],0.0111 ± 0.0022
same,peptide microarray binding signal,[3]; [22],0.0146 ± 0.00068
same,peptide microarray binding signal,[4]; [21],0.011 ± 0.00081
same,peptide microarray binding signal,[4]; [22],0.00899 ± 0.0016
B10,peptide microarray binding signal,"[1]; peptide modifications: H3R8me2a H3K9me3, binder concentration: 50 nM",0.00527 ± 0.0012
same,peptide microarray binding signal,"[1]; peptide modifications: H3R8me2a H3K9me3, binder concentration: 500 nM",0.0107 ± 0.0015
same,peptide microarray binding signal,"[2]; peptide modifications: H3R8me2a H3K9me3, binder concentration: 10 nM",0.0164 ± 0.0009
same,peptide microarray binding signal,"[2]; peptide modifications: H3R8me2a H3K9me3, binder concentration: 100 nM",0.019 ± 0.0012
same,peptide microarray binding signal,[3]; [23],0.0361 ± 0.011
same,peptide microarray binding signal,[3]; [24],0.0283 ± 0.011
same,peptide microarray binding signal,[4]; [23],0.208 ± 0.075
same,peptide microarray binding signal,[4]; [24],0.208 ± 0.025
